Bioassay records as filed in PubChem.
AF4-AF9 inh – inhibitors of AF4 peptide binding to AF9, primary screen, biochemical, AlphaScreen, biotin-AF4 peptide, FLAG-AF9, single point; Protein AF-9 (Homo sapiens), P42568; inhibition, % at 10 µM; hit rate 0.47% among 350,000; AID 651704, 2012;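 active means every replicate reaching a set inhibition limit, whatever the replicate mean, cut at about 25% in these data; inconclusive means mean inhibition reaches that limit but some replicates miss it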
Target sequence (P42568 whole entry, looked up): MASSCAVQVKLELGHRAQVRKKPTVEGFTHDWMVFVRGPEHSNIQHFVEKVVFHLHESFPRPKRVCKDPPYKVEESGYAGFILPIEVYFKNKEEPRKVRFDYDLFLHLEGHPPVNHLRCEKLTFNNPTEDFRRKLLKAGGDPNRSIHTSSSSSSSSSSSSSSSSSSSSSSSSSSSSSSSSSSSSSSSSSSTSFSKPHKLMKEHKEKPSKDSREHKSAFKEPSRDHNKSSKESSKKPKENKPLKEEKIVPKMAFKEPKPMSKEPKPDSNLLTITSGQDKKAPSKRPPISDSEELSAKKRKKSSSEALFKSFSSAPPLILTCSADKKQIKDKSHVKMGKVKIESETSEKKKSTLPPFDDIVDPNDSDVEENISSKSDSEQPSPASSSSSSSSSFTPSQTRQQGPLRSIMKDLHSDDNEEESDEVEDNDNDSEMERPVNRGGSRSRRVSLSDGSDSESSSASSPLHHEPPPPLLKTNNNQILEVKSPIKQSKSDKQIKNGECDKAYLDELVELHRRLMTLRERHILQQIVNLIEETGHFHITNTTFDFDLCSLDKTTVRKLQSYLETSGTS
MITF TRPM1 HTS – activators of MITF-driven TRPM1 promoter reporter, primary screen, cell-based, SK-MEL-5, luciferase, single point; AID 588334, 2011; hit rate 0.75% among 300,000; activation, % at 12.5 µM; SK-MEL-5 TRPM1-promoter luciferase, 24 h; % of positive control, neutral wells = 0;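 active means mean activation of at least 80% with every replicate also reaching 80%; inconclusive means mean reaches 80% but some replicate falls short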
esBAF inh – Bmi1 luciferase reporter increase in mESCs, primary screen, esBAF inhibitor project, mouse ES cells, Bmi1 luciferase knock-in, single point; 24 h; 100% = twice the neutral-well signal; reporter increase, % at 12.5 µM; hit rate 2% among 350,000; in the data active means activation above about 40%; inconclusive means no clear call, values can overlap the other calls;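 further: a rise in the Bmi1 reporter signal indicates esBAF inhibition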
Ecoli rRNA inh – reduced GFP signal of wild-type E. coli, primary screen, bacterial rRNA inhibitor project, GFP/RFP fluorescence, OD600, single point. E. coli WT GFP vs humanized-ribosome RFP mutants, 24 h; active compounds read low; DMSO median 0, no signal -100. GFP signal change (wild-type ribosome), % (no concentration beside the values). hit rate 1.6% among 350,000. AID 720706, 2013;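 active means significant combined selectivity score with lowered wild-type GFP, culture density cut under 30%, mutant RFP and density less affected; inactive means any of these conditions unmet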
Wnt bcat act – Wnt/beta-catenin pathway activators, primary screen, cell-based, plate reader, single point; Wnt/beta-catenin reporter cell assay, activator; activation, % at 9.35 µM; hit rate 1.2% among 300,000; AID 743398, 2014; in the data active means activation above about 30%, passing the limit was not always enough; inconclusive means no clear call, values can overlap the other calls
Large screens that a line does not name were inactive. The list is not random: actives were taken first. Their share in the collection is about 3.7%.

O=C(O)c1cccc2cccc(-c3c4ccc(=O)c(O)c-4oc4c(O)c(O)ccc34)c12	Ecoli rRNA inh -22 (no result: esBAF inh)
COc1ccc(NC(=O)c2oc3ccccc3c2C)cn1	esBAF inh 43
CC(C)C#Cc1cnc2c(c1)C(=O)N([C@H](C)CO)C[C@H](C)[C@H](CN(C)C(=O)CCN1CCCCC1)O2	none (no result: MITF TRPM1 HTS, esBAF inh, Wnt bcat act)
Cc1ncoc1C(=O)Nc1ncc([N+](=O)[O-])s1	Wnt bcat act 37.2 (no result: esBAF inh)
Cc1nn(-c2nc3ccccc3s2)c(N)c1Sc1ccc(F)cc1	esBAF inh 89 (no result: AF4-AF9 inh, Ecoli rRNA inh, Wnt bcat act)
CCC/C(=C1/c2ccccc2C(=O)N1c1ccccc1)c1ccc(C=O)o1	Ecoli rRNA inh -24 (no result: MITF TRPM1 HTS, esBAF inh)
O=C1CCC(C(=O)N2CCSCC2)CN1CCc1ccccc1 (configuration not stated)	none
O=[N+]([O-])c1ccc(N2CCN(c3ccc([N+](=O)[O-])cc3CO)CC2)c(CO)c1	none
NC(=O)NC(=O)COC(=O)CCCSc1nc2ccccc2s1	none
Cn1cccc1C(=O)NCCc1ccc(Cl)cc1	MITF TRPM1 HTS 114.4, esBAF inh 56.7
Cc1ccc(N/N=C2/CCCNC2=O)cc1	none (no result: AF4-AF9 inh, MITF TRPM1 HTS, Ecoli rRNA inh)
CCCC(=O)Nc1sc(C(=O)Nc2cccc(N)c2)c(C)c1C(=O)OC	Wnt bcat act 37
CC(C)c1nnc(NC(=O)CSc2nc3ccccc3[nH]2)s1	Ecoli rRNA inh -28
O=C1CC(C(=O)N2CCN(S(=O)(=O)c3cccc(F)c3)CC2)CN1Cc1ccccc1Cl (configuration not stated)	none (no result: esBAF inh)
CC(=O)Nc1nc(-c2ccc3c(c2)OCO3)cs1	Wnt bcat act 53
COC(=O)[C@]12CCCCC=C1N(Cc1ccccc1)C(=O)[C@H](CC(=O)NCc1ccc(OC)c(OC)c1)C2	Ecoli rRNA inh -20 (no result: MITF TRPM1 HTS, esBAF inh)
COc1cccc(NC(=O)Nc2ccc(C(C)(C)C)cc2)c1	esBAF inh 57
O=C(N[C@@H]1CC[C@H](CCn2cc(-c3cccnc3)nn2)O[C@H]1CO)c1ccccc1F	none (no result: MITF TRPM1 HTS, Wnt bcat act)
COc1ccc(Cl)c(-c2cc(C(=O)NCc3ccc(C(F)(F)F)cc3)[nH]n2)c1	none (no result: MITF TRPM1 HTS)
COc1ccccc1-c1cnc(C(O)c2ccc(C)cc2)[nH]1 (configuration not stated)	esBAF inh 54.6 (no result: MITF TRPM1 HTS)
O=C(Nc1ncc(Cc2cccc(Cl)c2Cl)s1)C1CCCO1 (configuration not stated)	MITF TRPM1 HTS 133, esBAF inh 85, Wnt bcat act 44
Cc1nn(-c2ccccc2)c(N)c1N=Nc1ccc(Cl)cc1	esBAF inh 80
C[C@H](CO)N1C[C@H](C)[C@@H](CN(C)Cc2ccccc2)Oc2ccc(NC(=O)Nc3ccc4c(c3)OCO4)cc2CC1=O	AF4-AF9 inh inconclusive (no result: MITF TRPM1 HTS, Wnt bcat act)
COc1ccc(Nc2oc(COc3cccc(C)c3)nc2C#N)cc1	Wnt bcat act 43 (no result: AF4-AF9 inh, Ecoli rRNA inh)
COc1ccc2c3c([nH]c2c1)[C@H](CO)N(C(=O)Nc1ccc(F)cc1)CC31CCN(C(=O)Cc2ccccc2)CC1	none (no result: MITF TRPM1 HTS, esBAF inh, Wnt bcat act)
CC(C)N1CCN(Cc2cccc(-c3ccco3)c2)CC1CCO (configuration not stated)	none (no result: esBAF inh)
COC(=O)C1=C(C)N=c2s/c(=C/c3cccs3)c(=O)n2C1c1ccc(F)cc1 (configuration not stated)	none (no result: AF4-AF9 inh, MITF TRPM1 HTS, Ecoli rRNA inh)
CC(C)C(=O)Nc1ncc(Cc2ccc(Cl)cc2)s1	Ecoli rRNA inh -28 (no result: esBAF inh)
O=[N+]([O-])c1cccnc1NCCc1ccccc1	esBAF inh 73.4
COC(=O)Nc1nnc(-c2ccccc2OC)s1	Wnt bcat act 49 (no result: esBAF inh)
C[C@@H]1CN([C@@H](C)CO)C(=O)c2cc(/C=C/c3ccccc3)cnc2O[C@@H]1CN(C)Cc1ccccc1	none (no result: MITF TRPM1 HTS, Wnt bcat act)
CN(C)C=NC(=O)c1cc(C(=O)c2ccc(C(C)(C)C)cc2)c[nH]1	MITF TRPM1 HTS 86 (no result: esBAF inh)
COc1ccc(/C=C/C(=O)c2ccc(O)cc2)cc1	none (no result: Ecoli rRNA inh)
CN(Cc1cccs1)C(=O)Cc1csc(-c2ccccc2)n1	none
C[C@H](CO)N1C[C@H](C)[C@H](CN(C)CC2CC2)OCCCC[C@H](C)Oc2ccc(NC(=O)Nc3ccc4c(c3)OCO4)cc2C1=O	AF4-AF9 inh 36 (no result: MITF TRPM1 HTS, Ecoli rRNA inh, Wnt bcat act)
CC(=O)Nc1ccc(CNc2nc(NC(C)C)nc3cc(-c4ccccc4)sc23)cc1	none (no result: MITF TRPM1 HTS)
c1ccc2c(c1)CCc1c(-c3ccncc3)n[nH]c1-2	Wnt bcat act 44
CC(=O)N1N=C(c2ccc(Cl)cc2)CC1c1ccc([N+](=O)[O-])cc1 (configuration not stated)	none (no result: MITF TRPM1 HTS)
CC(=O)c1ccc(N=Nc2ccc(C)cc2)cc1	none (no result: esBAF inh)
C/C=C/c1cnc2c(c1)C(=O)N([C@H](C)CO)C[C@@H](C)[C@H](CN(C)S(=O)(=O)c1ccc(OC)cc1)O2	none (no result: MITF TRPM1 HTS, Wnt bcat act)
O=C(Nc1ccc(C(=O)O)cc1)Nc1cccc([N+](=O)[O-])c1	none (no result: esBAF inh, Wnt bcat act)
CCN(CC)CCn1c(NCc2ccc(C)o2)nc2ccccc21	none (no result: AF4-AF9 inh, esBAF inh, Ecoli rRNA inh, Wnt bcat act)
NS(=O)(=O)c1ccc(CCNC(=O)CSc2nc3ccsc3c(=O)n2Cc2ccccn2)cc1	Wnt bcat act 36 (no result: MITF TRPM1 HTS)
Cc1ccc(-c2csc(NC(=O)N3CCOCC3)n2)cc1	esBAF inh 83
O=C(Nc1ccc(-c2nc3ccccc3s2)cc1)c1cc(-n2cnnc2)ccc1Cl	esBAF inh 60
Oc1cc(NCCc2cccnc2)cc2cccnc12	AF4-AF9 inh inconclusive
Cn1nnnc1SCc1ccc(C(=O)Nc2ccc(Br)cc2)cc1	esBAF inh 72 (no result: AF4-AF9 inh, Ecoli rRNA inh, Wnt bcat act)
COc1ccc(C(=O)NC2CCCN(Cc3ccc(Cl)cc3)C2)c(OC)c1 (configuration not stated)	none
Cc1ccc(Oc2ccc(S(=O)(=O)N3CCOCC3)cc2C(N)=O)cc1C	Ecoli rRNA inh -23
Cc1ccc(S(=O)(=O)N2CCOCC2)cc1C(=O)N1CCOCC1	none (no result: AF4-AF9 inh, MITF TRPM1 HTS, Ecoli rRNA inh)
Cc1c(C(=O)Nc2cccnc2Cl)oc2ccccc12	esBAF inh 48
Cc1cc2ccccc2nc1-c1ccccc1F	Ecoli rRNA inh -15.8 (no result: esBAF inh)
O=C(OCc1cnc(Cl)s1)c1cccc(Cl)c1	none (no result: AF4-AF9 inh, Ecoli rRNA inh, Wnt bcat act)
C/C=C/c1ccc2c(c1)O[C@@H](CN(C)Cc1ccccn1)[C@@H](C)CN([C@@H](C)CO)S2(=O)=O	none (no result: MITF TRPM1 HTS, Wnt bcat act)
Cc1ccc(S(=O)(=O)N2CCOCC2)cc1NC(=O)COC(=O)c1cccc(Cl)c1Cl	Ecoli rRNA inh -32
C=CCNc1oc(-c2ccc(OCC)cc2)nc1C#N	none
